Only some compounds are listed: those with a hit (about 2.4% of all), similar ones and a draw of the others.
D2 PAM-1 – positive allosteric modulators of human D2 dopamine receptor | potentiation, % (no concentration beside the values) | DiscoveRx D2 beta-arrestin cells, luminescence, 90 min; 100% = 57 uM dopamine signal | 0.23% of 360,000 active; in the data active = potentiation above about 50%
Target sequence (P14416 whole entry, looked up): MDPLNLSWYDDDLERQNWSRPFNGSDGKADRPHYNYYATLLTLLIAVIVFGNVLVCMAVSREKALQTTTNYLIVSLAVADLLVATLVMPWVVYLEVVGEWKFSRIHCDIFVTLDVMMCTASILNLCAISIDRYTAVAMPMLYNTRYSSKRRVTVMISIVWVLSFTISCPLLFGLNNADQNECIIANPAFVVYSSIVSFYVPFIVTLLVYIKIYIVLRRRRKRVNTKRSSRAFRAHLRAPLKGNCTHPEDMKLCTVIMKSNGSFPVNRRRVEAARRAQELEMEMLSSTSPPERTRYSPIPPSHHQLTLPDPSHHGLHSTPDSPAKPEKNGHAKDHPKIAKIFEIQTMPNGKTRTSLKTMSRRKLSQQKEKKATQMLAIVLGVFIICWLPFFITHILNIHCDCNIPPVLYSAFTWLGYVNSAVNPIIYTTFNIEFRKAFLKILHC
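PathHunter beta-arrestin assay in DiscoveRx D2 cells. Compounds were added with an EC20 of dopamine (50 nM final) for 90 min at 37 deg C. Luminescence was read 1 h after detection reagent, with 57 uM dopamine as the EC100 control.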
D2 PAM-2 – positive allosteric modulators of human D2 dopamine receptor | 0.34% of 340,000 active | P14416 | HEK293 T-REx D2, calcium flux, EC20 dopamine potentiation | potentiation, % at 10 µM;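 active = potentiation over 3 SD above the plate norm, cut at about 30% in these data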; also: 0% is about no effect
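Calcium flux readout, no-wash dye, 1 read/s. Inducible HEK293 Trex D2 line, overnight 30 C. Compound alone 180 s (agonist flags), then EC20 dopamine, another 180 s to score potentiation.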
D2 antagonist – D2 dopamine receptor (human) antagonism. HEK293 TREx D2 cells, calcium flux, dopamine EC80. inhibition, % at 10 µM. 2% of 340,000 active. AID 485344; in the data active = inhibition above about 30%; inactive = below that, where a call was filed; also: 0% is about no effect
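Calcium flux kinetic readout in an inducible HEK293 TREx D2 line plated overnight at 30 C. After 180 s compound exposure, an EC80 dopamine challenge follows with another 180 s kinetic read to detect antagonism.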
D2 ag-1 – D2 dopamine receptor (human) agonism. 0.53% of 340,000 active. activation, % at 2 µM. HEK293 T-REx D2 cells, calcium flux agonist mode. AID 485358. P14416;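 active = activation over 3 SD above normal in the single-dose calcium agonist read, cut at about 30% in these data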; also: 0% is about no effect
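Tetracycline-induced HEK293 T-REx cells with force-coupled D2 receptor, plated overnight at 30 C, loaded with no-wash calcium dye. After a 10 s baseline, compound was pin-added and calcium flux read kinetically for 180 s; calcium rises flagged agonists.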
D2 ag-2 – activates the human D2 dopamine receptor; DiscoveRx PathHunter D2 beta-arrestin, luminescence, 90 min; 100% = 57 uM dopamine signal; 0.084% of 360,000 active; activation, % (test concentration not listed); in the data active = activation above about 40%
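Agonist mode: compounds alone added to overnight-plated D2 PathHunter cells for 90 min at 37 C, with 57 uM final dopamine (EC100) defining full response. Beta-arrestin recruitment detected by chemiluminescent reagent, read after 1 h at ambient temperature.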
* marks the source's active call; other numbers are inactive results; u = inconclusive; x = no result shown.

SMILES | D2 PAM-1 | D2 PAM-2 | D2 antagonist | D2 ag-1 | D2 ag-2
CCOc1ccccc1N1CCN(Cc2cc3c(cc2[N+](=O)[O-])OCO3)CC1 | -25 | -15 | 60* | 1 | 0
CC(CCc1ccccc1)NC(=O)C(C)OC(=O)c1ccco1 (centres undefined) | 0 | 8 | -6 | -1 | -2
CSc1ccccc1NC(=O)Nc1ccc(F)c(Cl)c1 | -15 | -21 | 43* | 1 | 1
NC(Cc1ccc(F)cc1)c1csc(Nc2ccc(C(=O)c3ccccc3)cc2)n1 (centres undefined) | -10 | x | x | x | u
COc1ccc(NC(=O)CSc2ncnc3sc(C)cc23)cc1 | -2 | -5 | 32* | -1 | 0
COc1ccccc1COC(=O)c1cccc(S(=O)(=O)N2CCCC2)c1 | -28 | 7 | 42* | 0 | -3
CC(=O)N1CCN(Cc2nc3cc([N+](=O)[O-])ccc3n2C)CC1 | -6 | x | x | x | 0
NC(=O)c1ccc(NCc2ccco2)c([N+](=O)[O-])c1 | -14 | 5 | 35* | 1 | -4
COc1ccc(CC(=O)NNC(=O)c2cc(C)oc2C)cc1OC | -33 | -4 | 32* | 1 | -6
Cc1ccc(CNC(=O)CNS(=O)(=O)c2cccs2)cc1 | x | 8 | x | 0 | x
CCSc1ccccc1C(=O)Nc1ccc(-c2nc3ccccc3s2)c(O)c1 | x | -4 | x | 1 | x
OC(CNCc1ccccc1)Cn1ccc2ccccc21 (centres undefined) | -8 | -11 | -5 | 0 | -5
COC(=O)[C@@]1(Cc2ccc(F)cc2)[C@H]2c3cc(C(=O)N4CCCC4)n(CCc4ccc(O)c(O)c4)c3C[C@H]2CN1C(=O)c1ccccc1 | x | -25 | 96* | 87* | x
Nc1nc(N)nc(-c2cccc(Cl)c2)n1 | -9 | -3 | 32* | 0 | -2
COc1ccc(OC)c(N(C(=O)c2ccco2)C(C(=O)NC2CCCC2)c2cc(OC)c(OC)c(OC)c2)c1 (centres undefined) | 3 | -1 | 36* | 1 | 1
COc1ccc(NC(=S)N(CCCN2CCOCC2)C(C)c2cc3cccc(OC)c3o2)cc1 (centres undefined) | -15 | -18 | 35* | 0 | -1
COCC(=O)N/N=C/c1c(C)[nH]n(-c2ccccc2)c1=O | -10 | 33* | 4 | 0 | -4
COc1ccc(C(=O)O/N=C(\N)Cc2ccc([N+](=O)[O-])cc2)c(OC)c1 | u | -11 | -9 | 0 | 42*
COc1ccc(OC)c(NC(=O)CNC(c2ccccc2)c2ccccc2)c1 | -3 | 4 | 31* | 0 | -5
CN(C)CC/C=C1/c2ccccc2CS(=O)(=O)c2ccccc21 | -3 | x | x | x | 3
CC(C)(C)NCCOc1ccc2ccccc2c1 | -11 | -21 | 45* | 3 | -2
O=C1NC(c2cccs2)Nc2ccccc21 (centres undefined) | -23 | 7 | 1 | -2 | -3
Cc1cccc(Nc2nc(N)c([N+](=O)[O-])c(N3CCN(C)CC3)n2)c1 | -35 | -30 | 55* | -1 | -5
Clc1ccc(-c2ccc(CN3CCCCC3)o2)cc1 | -66 | -28 | 78* | 0 | -3
Cc1nc(N2CCOCC2)[nH]c(=O)c1C(O)C(Cl)(Cl)Cl (centres undefined) | -8 | -4 | 48* | 1 | -4
SMILES | D2 PAM-1 | D2 PAM-2 | D2 antagonist | D2 ag-1 | D2 ag-2
CN(CC/C=C1/c2ccccc2CSc2ccccc21)CCCO | -40 | -19 | 13 | 2 | -2
Cc1ccc(Nc2c(-c3ccc(C)o3)nc3ncccn23)cc1 | 5 | 13 | -7 | 1 | 8
Cc1cccc(-c2nnc(SCc3cc(=O)c4cccc(Cl)c4[nH]3)n2C)c1 | x | x | x | -1 | x
CCN(CC)S(=O)(=O)c1ccc(O)c(NC(=O)CN2CCc3ccccc3C2)c1 | -5 | -4 | -6 | 4 | -3
CCOC(=O)c1ccc(NC(=O)C2CCN(S(=O)(=O)Cc3ccccc3)CC2)cc1 | x | 11 | x | 0 | x
CCCNCC1C(Oc2ccc(Cl)cc2)C(=O)N1c1ccccc1C (centres undefined) | -22 | -23 | 51* | 1 | -5
COc1cc(NC(=O)Nc2nc(C(N)C3CCCCC3)cs2)cc(OC)c1OC (centres undefined) | u | x | x | x | 109*
COc1ccc(C2c3ccc4ccccc4c3Oc3ncn(CCO)c(=N)c32)cc1OC (centres undefined) | 4 | x | x | x | -1
Cc1oc2ccc(O)c(CN(C)Cc3ccccc3)c2c1C(=O)Nc1cccc(Cl)c1C | x | 9 | x | -1 | x
COc1ccc(C(=O)C2CCCN(Cc3cn[nH]c3-c3ccc(F)cc3)C2)cc1OC (centres undefined) | -19 | 4 | 6 | 0 | 2
COc1cc2c(C#CCCO)c(-c3ccsc3)oc(=O)c2cc1OC | 4 | x | x | x | 3
COc1ccc(NC(=O)c2cc3c(s2)-c2c(C)cccc2OC3)cc1Cl | x | -21 | x | 0 | x
CCOC(=O)c1sc(NC(=O)c2cc(-c3ccc(F)cc3)on2)c(C(=O)OCC)c1C | x | -4 | x | 1 | x
Cc1cc[n+](CC(=O)N2CCCc3ccccc32)cc1 | -11 | -19 | 39* | -1 | 2
O=S(=O)(c1cccs1)N1CCN(CC(O)COC2CCCc3ccccc32)CC1 (centres undefined) | 5 | 3 | 8 | 0 | 0
COc1cc(C(=O)O/N=C2\C=CC(=O)C=C2C)cc(OC)c1OC | 0 | 6 | 50* | 1 | 1
